Screening results (PubChem)
MazF activator: increases E. coli MazEF RNase cleavage of RNA. activation, % at 20 µM. FAM/BHQ RNA-DNA oligo cleavage fluorescence, 5 h. 0.32% of 350,000 active. AID 504720. P0AE70; in the data active means activation above about 50%
Vc quorum ag: induces V. cholerae light production without autoinducers | V. cholerae BH1578 lux reporter, luminescence, 6 h | activation, % at 18.7 µM | 0.16% of 350,000 active | AID 588436; in the data active means activation mostly above about 9.7%, no sharp cut-off; inconclusive means no clear call, values can overlap the other calls; inactive means mostly below about 3.7%
Autofluor counter: compound fluorescence in toxin protease inhibitor counterscreen; 3.1% of 360,000 active; compound autofluorescence counterscreen, microsphere flow cytometry; active compounds read high; fluorescence intensity (no concentration beside the values); in the data active means fluorescence intensity above about 16000; inconclusive means no clear call, values can overlap the other calls
BoNT A protease: BoNT A light chain protease inhibition; inhibition, % at 10 µM; 0.17% of 360,000 active; AID 588499; multiplex microsphere protease substrate cleavage, flow cytometry
Anthrax LF inh2: blocks Bacillus anthracis lethal factor protease. P15917. multiplex microsphere protease cleavage assay, LF. inhibition, % at 10 µM. 0.12% of 360,000 active
BoNT F protease: inhibitors of Botulinum neurotoxin F light chain protease | AID 588497 | Multiplex microsphere protease cleavage assay, flow cytometry | inhibition, % at 10 µM | 0.22% of 360,000 active; in the data active means inhibition above about 35%, passing the limit was not always enough; inconclusive means no clear call, values can overlap the other calls
Of the large screens only hits and unclear results are named; the others gave an inactive call. In the library only some 3.9% were active in any assay of this set; here they are far more common. Unless noted, no stated cut-off is given here; in the data, active means inhibition above about 30%; inconclusive means no clear call, values can overlap the other calls; inactive means below that.

Nc1[nH]c(=O)nc(Nc2ccccc2)c1N=O	none
Cn1c(SCCOc2ccc(Cl)cc2)nnc1-c1ccncc1	Autofluor counter 23566
CN(C)/C=C\C(=C/C(=O)C(F)(F)F)Nc1ccccc1Oc1ccccc1	none
CCc1nc2c(OCCn3cccc3)cccn2c1N(C)C(=O)CC(C)C	none (no result: MazF activator)
O=C(COC(=O)CNC(=O)c1ccc(-c2ccccc2)cc1)NCc1ccco1	none
O=C(Nc1nncs1)c1cccc(S(=O)(=O)N2CCOCC2)c1	Autofluor counter 16353
COc1ccc(NC(=O)c2oc3ccccc3c2NC(=O)C(C)(C)C)cc1	none
COC(=O)C1CCN(C(=O)c2ccc(SC)cc2OC)CC1	Autofluor counter 20634, BoNT A protease inconclusive
O=C(CSc1nccc(=O)[nH]1)c1c[nH]c2ccccc12	none
CCn1c(SCC(=O)Nc2ccc(C(C)=O)cc2)nc2nc3c(cc2c1=O)CCCC3	Autofluor counter 23239, BoNT A protease inconclusive
O=C1OC=NC1=Cc1ccccc1	none (no result: Vc quorum ag)
O=C1CC(N2CCN(c3ccc(Cl)c(Cl)c3)CC2)C(=O)N1 (centres undefined)	Autofluor counter 21082
COc1cc(Cl)c(C)cc1NC(=O)COC(=O)C1=COCCO1	none
Cn1c(=O)c(NCCO)c2c3c(cccc31)C(=O)c1ccccc1-2	none
Cc1ccc(C2C(C#N)=C(N)SC(N)=C2C#N)c(C)c1	BoNT A protease 40.0, BoNT F protease 71.0
O=C(c1cccc(F)c1)N1CCN(S(=O)(=O)c2ccc(C(F)(F)F)cc2)CC1	Autofluor counter 22916, BoNT A protease inconclusive
CCc1ccc(C(C)NC(=O)/C=C/c2ccc(Br)cc2)cc1 (centres undefined)	Autofluor counter 22674
O=C(CCSc1nccn1Cc1ccccc1)N1CCOCC1	Autofluor counter 20488
COc1cccc(-c2cnc3c(NC(C)=O)cc(-c4ccccc4OC)cn23)c1	none (no result: MazF activator)
CCN(CC)c1ccc(C=Nc2ccccc2C)c(O)c1	BoNT A protease 51, Anthrax LF inh2 34
Cn1c(C(=O)NCc2cccnc2)cc2sc(Cl)cc21	Autofluor counter 20564
Cc1nc2ccccc2nc1N1CCC(C)CC1	none
COCCNS(=O)(=O)c1ccc(C2CNC(=O)C2)cc1 (centres undefined)	none
CCc1noc(C)c1C(=O)Nc1ccccc1C(C)(C)C	none
CCC1CCCCN1C/C=C/c1ccccc1[N+](=O)[O-] (centres undefined)	Autofluor counter 20733
Cc1ccc(/C=C2\SC(=S)N(CCCC(=O)Nc3ccccn3)C2=O)cc1	none
CCOC(=O)Cn1nnnc1CN(Cc1cccs1)Cc1cc2cc(C)ccc2[nH]c1=O	Autofluor counter 16529
CC1CCCCN1CCNC(=O)C1CCN(S(=O)(=O)c2cccc3cccnc23)CC1 (centres undefined)	Autofluor counter 17441
COc1ccccc1Oc1cc(F)nc(N)n1	Autofluor counter 17544, BoNT A protease inconclusive
O=C(CSc1nc2cc(Cl)c(Cl)cc2[nH]1)c1ccc2c(c1)OCO2	MazF activator 51
COC(=O)c1sc(=S)n(-c2cccc(Cl)c2)c1N	Autofluor counter 26583
C=CCOC(=O)C1=C(C)NC(=S)NC1/C=C/c1ccccc1 (centres undefined)	Autofluor counter 18190
Cc1cc(C(=O)NN)c2cc(Br)ccc2n1	none
Cc1cc(Cl)ccc1NC(=O)Nc1c(C)n(-c2ccccc2)c(=O)n1C	Autofluor counter 22798
O=S(=O)(c1ccc(F)cc1)N(CCO)CC(O)Cn1c2ccccc2c2ccccc21 (centres undefined)	Autofluor counter 16893
CC(=O)N/C(=C\c1ccccc1)C(=O)OCc1cc(C)ccc1C	none
CC(=O)c1c(C)[nH]c(C(=O)CSc2nnc(C)s2)c1C	none
C=CCn1c(SCc2csc(C)n2)nc2sc3c(c2c1=O)CCCCC3	Autofluor counter 21298
COc1ccc(NC(=O)NCc2ccncc2)c(OC)c1	Autofluor counter 22838, BoNT A protease inconclusive
O[C@@H]1CN(Cc2cccs2)[C@@H](c2ccc(Cl)cc2)C[C@H]1n1cc(-c2ccc(F)cc2)nn1	none
CCN(CC)c1ccc(/C=N/NC(=O)c2ccc([N+](=O)[O-])cc2)cc1	none
